Our source for the cytotoxicity call values is the antibiotic and cytotoxicity screens of Wong et al. (2023).

Each structure is given as a SMILES string. About 3,300 (8.5%) of roughly 39,000 compounds were called active. The entries come from a sample that favours actives as a whole.

The assay relates to HepG2. Nature of the assay: cytotoxicity call (relative viability < 0.9). Conditions: 10 µM.
With `C[C@H](CO)N1C[C@H](C)[C@@H](CN(C)C(=O)Nc2cccc3ccccc23)Oc2ccc(NC(=O)CCC(F)(F)F)cc2CC1=O`, the cytotoxicity call was “inactive”.
On to `C[C@@H]1CCCCO[C@H](CN(C)S(=O)(=O)c2ccccc2)[C@@H](C)CN([C@@H](C)CO)C(=O)c2cc(NS(C)(=O)=O)ccc2O1`, for which the cytotoxicity call was “inactive”.
The same measure for `O=C(C[C@@H]1CC[C@H]2[C@@H](COC[C@@H](O)CN2C(=O)Nc2ccc(Cl)cc2)O1)NCCc1ccncc1`: “inactive”.
For the compound `C[C@H]1CN([C@@H](C)CO)C(=O)Cc2cc(NS(=O)(=O)c3ccccc3)ccc2O[C@@H]1CN(C)Cc1ccc(-c2ccccc2)cc1`, the cytotoxicity call was “inactive”.
In the case of `O=C(O)[C@H]1CCS(=O)(=O)C1`, the cytotoxicity call was “inactive”.
Consider `COc1ccc(CN(C)C[C@H]2OCCCC[C@@H](C)Oc3ccc(NC(=O)CCC(F)(F)F)cc3C(=O)N([C@H](C)CO)C[C@H]2C)cc1`, for which the cytotoxicity call is “inactive”.
For `C[C@@H]1CN([C@@H](C)CO)C(=O)Cc2cc(NC(=O)c3ccncc3)ccc2O[C@@H]1CN(C)S(=O)(=O)c1cn(C)cn1` the value was “inactive”; for `C[C@@H]1CN([C@H](C)CO)C(=O)c2cc(NC(=O)Nc3ccc(F)cc3)ccc2O[C@H]1CN(C)Cc1ccc(Cl)c(Cl)c1`, “inactive”.
`C[C@@H]1CCCCO[C@H](CN(C)C(=O)Cc2ccccc2)[C@H](C)CN([C@H](C)CO)C(=O)c2cc(NC(=O)Nc3ccc(F)cc3)ccc2O1`: the cytotoxicity call was “inactive”.
For `CCCCC(=O)OCC(=O)[C@]1(O)Cc2c(O)c3c(c(O)c2[C@@H](O[C@H]2C[C@H](NC(=O)C(F)(F)F)[C@H](O)[C@H](C)O2)C1)C(=O)c1c(OC)cccc1C3=O` the value was “active”; for `OC[C@@H]1CC[C@@H]2O[C@H](CCc3ccc(C#Cc4ccccc4)cc3)[C@@H](n3cc(-c4ccccc4)nn3)C[C@@H]2O1`, “active”; for `[N-]=[N+]=Nc1ccccc1[C@@H]1OC(c2ccc(OCCCO)cc2)=N[C@]1(CCS(=O)(=O)c1ccccc1)C(=O)NC[C@@H](O)CO`, “inactive”.
Regarding `C[C@@H]1CN([C@H](C)CO)C(=O)c2c(c3ccccc3n2C)-c2ccccc2CO[C@@H]1CN(C)CC1CCCCC1`, the cytotoxicity call was “inactive”.
On to `Cc1noc(C)c1S(=O)(=O)N(C)C[C@@H]1OCCCC[C@@H](C)Oc2ccc(NC(=O)Nc3ccc(F)cc3)cc2C(=O)N([C@H](C)CO)C[C@@H]1C`, for which the cytotoxicity call was “inactive”.
Regarding `Cc1cn(-c2cc(NC(=O)c3ccc(C)c(Nc4nccc(-c5cccnc5)n4)c3)cc(C(F)(F)F)c2)cn1`, the cytotoxicity call is “active”.
`CCCCCCCCCC(=O)N[C@H]1[C@H](Oc2c3cc4cc2Oc2ccc(cc2Cl)[C@@H](O[C@@H]2O[C@H](CO)[C@@H](O)[C@H](O)[C@H]2NC(C)=O)[C@@H]2NC(=O)[C@H](NC(=O)[C@@H]4NC(=O)[C@H]4NC(=O)[C@@H](Cc5ccc(c(Cl)c5)O3)NC(=O)[C@@H](N)c3ccc(O)c(c3)Oc3cc(O)cc4c3)c3ccc(O)c(c3)-c3c(O[C@H]4O[C@H](CO)[C@@H](O)[C@H](O)[C@@H]4O)cc(O)cc3[C@H](C(=O)O)NC2=O)O[C@H](CO)[C@@H](O)[C@@H]1O`: the cytotoxicity call is “inactive”.
The same measure for `C[C@@H]1CCCCO[C@H](CN(C)C(=O)Nc2cccc3ccccc23)[C@H](C)CN([C@@H](C)CO)C(=O)c2cc(NC(=O)c3ccccc3)ccc2O1`: “inactive”.
For `C[C@H]1CN([C@@H](C)CO)C(=O)Cc2cc(NC(=O)Nc3ccc(C(F)(F)F)cc3)ccc2O[C@@H]1CN(C)Cc1ccc(-c2ccccc2)cc1`, the cytotoxicity call was “inactive”.
For `C[C@H]1CN([C@@H](C)CO)C(=O)c2cc(C#Cc3ccc(F)cc3)cnc2O[C@@H]1CN(C)Cc1ccccn1`, the cytotoxicity call is “inactive”.
With `O=C(C[C@H]1C[C@@H]2c3cc(NC(=O)NC4CCCC4)ccc3O[C@@H]2[C@H](CO)O1)NCc1ccc(Oc2ccccc2)cc1`, the cytotoxicity call was “active”.
Take `COc1ccccc1[C@@H](NC(=O)C1CCN(CCOc2ccc(Cl)cc2Cl)CC1)c1ccccn1`: the cytotoxicity call was “inactive”.
Consider `C[C@@H]1CN([C@@H](C)CO)C(=O)Cc2cc(NC(=O)Nc3ccc(C(F)(F)F)cc3)ccc2O[C@H]1CN(C)C(=O)NC1CCCCC1`, for which the cytotoxicity call is “inactive”.
As to `C[C@@H]1CCCCO[C@@H](CN(C)Cc2ccc3c(c2)OCO3)[C@@H](C)CN([C@@H](C)CO)C(=O)c2cc(NC(=O)Nc3ccc(F)cc3)ccc2O1`, the cytotoxicity call is “inactive”.
Turning to `C[C@@H]1CN([C@@H](C)CO)C(=O)c2cc(NC(=O)Nc3ccccc3)ccc2O[C@@H](C)CCCCO[C@H]1CN(C)Cc1ccc(C(F)(F)F)cc1`, the cytotoxicity call is “inactive”.
For `Cc1ccc(S[C@]2(C(=O)NC(C)C)CC(=O)N(Cc3ccccc3Cl)[C@@H]2c2ccc(CO)cc2)cc1` the value was “inactive”; for `C[C@@H]1CN([C@H](C)CO)C(=O)c2cc(NC(=O)NC3CCCCC3)ccc2O[C@@H](C)CCCCO[C@H]1CN(C)C(=O)Nc1ccc(C(F)(F)F)cc1`, “inactive”; for `COc1ccc(S(=O)(=O)N(C)C[C@@H]2Oc3ccc(NC(=O)c4ccncc4)cc3CC(=O)N([C@H](C)CO)C[C@@H]2C)cc1`, “inactive”.
The same measure for `C[C@@H]1CN([C@H](C)CO)C(=O)c2cc(NC(=O)Nc3ccc4c(c3)OCO4)ccc2O[C@@H](C)CCCCO[C@@H]1CN(C)Cc1ccccc1`: “inactive”; for `COc1ccc(NC(=O)Nc2ccc3c(c2)C(=O)N([C@@H](C)CO)C[C@H](C)[C@H](CN(C)S(=O)(=O)c2cccs2)OCCCC[C@H](C)O3)cc1`: “inactive”; for `C[C@H]1CN([C@@H](C)CO)C(=O)c2cccc(NC(=O)Nc3ccc(C(F)(F)F)cc3)c2O[C@@H]1CN(C)C(=O)Nc1ccc(F)cc1`: “inactive”.
For `Cc1noc(C)c1NC(=O)N(C)C[C@H]1Oc2c(NC(=O)c3cnccn3)cccc2C(=O)N([C@@H](C)CO)C[C@H]1C` the value was “inactive”; for `Cc1cc2cc(C)nn2c(N)n1`, “inactive”.
For the compound `CC(CC(=O)C1OC1(C)C)C1C(=O)CC2(C)C3=CCC4C(C)(C)C(OC5OCC(O)C(O)C5O)CCC45CC35C(O)CC12C` (stereo not given), the cytotoxicity call was “active”.
The same measure for `COC1C(O)CC(=O)OC(C)CC=CC=CC(OC2CCC(N(C)C)C(C)O2)C(C)CC(CC=O)C1OC1OC(C)C(OC2CC(C)(O)C(O)C(C)O2)C(N(C)C)C1O` (stereo not given): “active”; for `CC(=O)O[C@H]1CC(C)(C)C[C@H]2[C@]13CO[C@@]21CC[C@@H]2[C@@]4(C)CC[C@H](O[C@@H]5O[C@H](C(=O)O)[C@@H](O)[C@H](O[C@@H]6O[C@H](CO)[C@H](O)[C@H](O)[C@H]6O[C@@H]6O[C@@H](C)[C@H](O)[C@@H](O)[C@H]6O)[C@H]5O[C@@H]5O[C@H](CO)[C@@H](O)[C@H](O)[C@H]5O)C(C)(C)[C@@H]4CC[C@@]2(C)[C@]1(C)C[C@H]3O`: “active”; for `C[C@H]1CN([C@@H](C)CO)S(=O)(=O)c2ccc(C#Cc3ccc(F)cc3)cc2O[C@H]1CN(C)S(=O)(=O)c1ccc(F)cc1`: “inactive”.
As to `C[C@@H]1CN([C@H](C)CO)C(=O)c2cc(NC(=O)Nc3ccc(C(F)(F)F)cc3)ccc2O[C@@H](C)CCCCO[C@@H]1CN(C)C(=O)c1ccccc1`, the cytotoxicity call is “inactive”.
For `C[C@@H]1CN([C@@H](C)CO)C(=O)c2cc(NC(=O)Nc3ccc(C(F)(F)F)cc3)ccc2O[C@H]1CN(C)Cc1ccc2c(c1)OCO2`, the cytotoxicity call was “active”.
For `CCS(=O)(=O)N1CCNCC1` the value was “inactive”; for `O=C(C[C@H]1C[C@@H]2c3cc(NS(=O)(=O)c4ccccc4)ccc3O[C@@H]2[C@@H](CO)O1)NC1CCCCC1`, “inactive”; for `CNC(=O)CN(C#N)c1nc(N(C)C)nc(N(C)C)n1`, “inactive”.
On to `COc1ccc(S(=O)(=O)N2C[C@H](O)COC[C@H]3O[C@H](CC(=O)NCc4ccc(Cl)c(Cl)c4)CC[C@@H]32)cc1`, for which the cytotoxicity call was “inactive”.
The same measure for `CN1C(=O)[C@@H]2CN(c3ncccn3)C[C@@H]2C12CCN(S(C)(=O)=O)CC2`: “inactive”.
For `C[C@@H]1CN([C@H](C)CO)C(=O)c2cc(NC(=O)Nc3ccc4c(c3)OCO4)ccc2O[C@@H](C)CCCCO[C@@H]1CN(C)S(=O)(=O)c1ccc(Cl)cc1` the value was “inactive”; for `C[C@@H](NC(=O)C[C@@H]1CC[C@@H](NC(=O)CN2CCOCC2)[C@@H](CO)O1)c1ccccc1`, “inactive”; for `Cc1ccc(S(=O)(=O)N(C)C[C@@H]2Oc3ccc(NC(=O)C4CC4)cc3CC(=O)N([C@@H](C)CO)C[C@H]2C)cc1`, “inactive”.
The same measure for `COCC(=O)N1C[C@H](C)[C@@H](OC)CN(C)C(=O)c2cc(NC(=O)Nc3ccccc3)ccc2OC[C@@H]1C`: “inactive”; for `C[C@@H]1CN([C@@H](C)CO)C(=O)Cc2cc(NC(=O)Nc3ccc(C(F)(F)F)cc3)ccc2O[C@@H]1CN(C)Cc1ccc(-c2ccccc2)cc1`: “active”; for `C[C@@H]1CN([C@@H](C)CO)C(=O)c2cc(NS(=O)(=O)c3cccs3)ccc2O[C@@H](C)CCCCO[C@@H]1CN(C)C(=O)Nc1cccc2ccccc12`: “inactive”.
On to `CCCN(C)C[C@@H]1Oc2cc(C#Cc3ccc(OC)cc3)ccc2S(=O)(=O)N([C@H](C)CO)C[C@@H]1C`, for which the cytotoxicity call is “inactive”.
The same measure for `Cc1c2oc3c(C)ccc(C(=O)N[C@@H]4C(=O)N[C@@H](C(C)C)C(=O)N5CCC[C@H]5C(=O)N(C)CC(=O)N(C)[C@@H](C(C)C)C(=O)O[C@@H]4C)c3nc-2c(C(=O)N[C@@H]2C(=O)N[C@@H](C(C)C)C(=O)N3CCC[C@H]3C(=O)N(C)CC(=O)N(C)[C@@H](C(C)C)C(=O)O[C@@H]2C)c(N)c1=O`: “active”; for `OC[C@@H](O)[C@@H](O)[C@@H](O)/C=N/Nc1ccccc1`: “inactive”.
For `C[C@@H]1CN([C@H](C)CO)C(=O)c2cccc(NC(=O)c3nc4ccccc4s3)c2O[C@@H]1CN(C)CC1CCCCC1` the value was “inactive”.
In the case of `COc1ccc(-c2cccc(-c3nc(C(=O)NCC(F)(F)F)cc4c3[C@@H](CCO)N([S@](=O)C(C)(C)C)C4)c2)cc1`, the cytotoxicity call is “inactive”.
For `CC(=O)OC1CCC2(C)C(CCC3C2CCC2(C)C3CC3OC4(CCC(C)CO4)C(C)C32)C1` (stereo not given) the value was “inactive”; for `C[C@@H]1CCCCO[C@H](CN(C)C(=O)Nc2ccc(C(F)(F)F)cc2)[C@H](C)CN([C@H](C)CO)C(=O)c2cc(NS(=O)(=O)c3cccs3)ccc2O1`, “inactive”.
For the compound `O=C(C[C@@H]1C[C@@H]2c3cc(NC(=O)Cc4ccncc4)ccc3O[C@@H]2[C@H](CO)O1)NCc1cccc(F)c1`, the cytotoxicity call was “inactive”.
Turning to `C[C@@H]1CN([C@@H](C)CO)C(=O)c2cc(NS(=O)(=O)c3ccc(Cl)cc3)ccc2O[C@H]1CN(C)Cc1ccc(Cl)c(Cl)c1`, the cytotoxicity call is “active”.
Take `C[C@@H]1CCCCO[C@@H](CN(C)S(=O)(=O)c2ccccc2)[C@H](C)CN([C@H](C)CO)C(=O)c2cc(NC(=O)CCC(F)(F)F)ccc2O1`: the cytotoxicity call was “inactive”.
In the case of `CO[C@@H]1CN(C)C(=O)c2ccc(NC(=O)Nc3ccccc3)cc2OC[C@H](C)N(C(=O)CN(C)C)C[C@@H]1C`, the cytotoxicity call is “inactive”.
